Measured values: article PMC8384837, “Expanding the binding specificity for RNA recognition by a PUF domain”
Numbering of substitutions follows the chain as printed.

Columns and labels:
Assay in all cases: yeast three-hybrid, YBZ-1, SC-Leu-His + 0.5 mM 3-AT, 4 days
Settings in all cases: tags: N-Gal4 AD-HA kept; label: inside an RPR1-promoter hybrid RNA with tandem MS2 sites; ssRNA
PUM1 PUF domain R5-LHD = PUM1 PUF domain R5-LHD (Homo sapiens, UniProt Q14671 828-1176, C1007L;R1008H;Q1011D)
In short: (§1)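 A centromeric plasmid in strain YBZ-1 co-expressed Pumilio-1 PUF domain libraries, randomized at the three base-contacting residues of each repeat, with matching RNA elements; the strain carries a LexA–MS2 coat fusion and a HIS3 reporter. After four days on SC-Leu (input) or SC-Leu-His + 0.5 mM 3-AT (selection), the repeat regions were PCR-amplified and Illumina-sequenced. The interaction score is the log change in variant frequency from input to selection, using log2 and a pseudocount of 1 where absent.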

PUM1 PUF domain R3-SCP = PUM1 PUF domain R3-SCP (Homo sapiens, UniProt Q14671 828-1176, C935S;R936C;Q939P)
In short: as §1

PUM1 PUF domain R3-FRR = PUM1 PUF domain R3-FRR (Homo sapiens, UniProt Q14671 828-1176, C935F;Q939R)
In short: as §1

PUM1 PUF domain R3-GIR = PUM1 PUF domain R3-GIR (Homo sapiens, UniProt Q14671 828-1176, C935G;R936I;Q939R)
In short: as §1

PUM1 PUF domain R3-AAE = PUM1 PUF domain R3-AAE (Homo sapiens, UniProt Q14671 828-1176, C935A;R936A;Q939E)
In short: as §1

PUM1 PUF domain R3-TRC = PUM1 PUF domain R3-TRC (Homo sapiens, UniProt Q14671 828-1176, C935T;Q939C)
In short: as §1

PUM1 PUF domain R7-RRH = PUM1 PUF domain R7-RRH (Homo sapiens, UniProt Q14671 828-1176, S1079R;N1080R;E1083H)
In short: as §1

PUM1 PUF domain R3-RVN = PUM1 PUF domain R3-RVN (Homo sapiens, UniProt Q14671 828-1176, C935R;R936V;Q939N)
In short: as §1

PUM1 PUF domain R3-RPD = PUM1 PUF domain R3-RPD (Homo sapiens, UniProt Q14671 828-1176, C935R;R936P;Q939D)
In short: as §1

PUM1 PUF domain R7-ISS = PUM1 PUF domain R7-ISS (Homo sapiens, UniProt Q14671 828-1176, S1079I;N1080S;E1083S)
In short: as §1

PUM1 PUF domain R6-VFK = target: T1, PUM1 PUF domain R6-VFK (Homo sapiens, UniProt Q14671 828-1176, N1043V;Y1044F;Q1047K)
T1 sequence: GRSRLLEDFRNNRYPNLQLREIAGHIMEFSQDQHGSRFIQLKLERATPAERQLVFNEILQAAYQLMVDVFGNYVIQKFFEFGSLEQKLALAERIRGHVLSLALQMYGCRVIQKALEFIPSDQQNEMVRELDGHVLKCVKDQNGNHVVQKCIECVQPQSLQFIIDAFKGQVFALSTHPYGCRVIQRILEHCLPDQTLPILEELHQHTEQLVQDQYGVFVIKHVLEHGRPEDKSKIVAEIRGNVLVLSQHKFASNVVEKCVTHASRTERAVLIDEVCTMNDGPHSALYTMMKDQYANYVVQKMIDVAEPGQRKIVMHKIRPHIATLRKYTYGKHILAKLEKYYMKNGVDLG
In short: as §1

PUM1 PUF domain R2-PFQ = PUM1 PUF domain R2-PFQ (Homo sapiens, UniProt Q14671 828-1176, N899P;Y900F)
In short: as §1

PUM1 PUF domain R4-EHG = PUM1 PUF domain R4-EHG (Homo sapiens, UniProt Q14671 828-1176, N971E;Q975G)
In short: as §1

PUM1 PUF domain R4-SRG = PUM1 PUF domain R4-SRG (Homo sapiens, UniProt Q14671 828-1176, N971S;H972R;Q975G)
In short: as §1

PUM1 PUF domain R6-SFK = target: T2, PUM1 PUF domain R6-SFK (Homo sapiens, UniProt Q14671 828-1176, N1043S;Y1044F;Q1047K)
T2 sequence: T1 sequence with V216S
In short: as §1

PUM1 PUF domain R3-LYI = PUM1 PUF domain R3-LYI (Homo sapiens, UniProt Q14671 828-1176, C935L;R936Y;Q939I)
In short: as §1

PUM1 PUF domain R4-RMQ = PUM1 PUF domain R4-RMQ (Homo sapiens, UniProt Q14671 828-1176, N971R;H972M)
In short: as §1

PUM1 PUF domain R5-LKL = PUM1 PUF domain R5-LKL (Homo sapiens, UniProt Q14671 828-1176, C1007L;R1008K;Q1011L)
In short: as §1

PUM1 PUF domain R4-FNM = PUM1 PUF domain R4-FNM (Homo sapiens, UniProt Q14671 828-1176, N971F;H972N;Q975M)
In short: as §1

PUM1 PUF domain R8-PWI = PUM1 PUF domain R8-PWI (Homo sapiens, UniProt Q14671 828-1176, N1122P;Y1123W;Q1126I)
In short: as §1

“GGCUAGAACUAGUGGAUCCCCCGGCGCCCGGCGGCUCGAGCCCGGGUAAGUGUGAAUAGUCUGCAUGCCGCCGGGCGCCAUGCCUGCAGGUCGACUCUAGAAAACAUG” was tested, and the binding signal (PUM1 PUF domain R5-LHD) was 2.82 log2 enrichment (interaction score).
“GGCUAGAACUAGUGGAUCCCCCGGCGCCCGGCGGCUCGAGCCCGGGUAAGUGUAAGUAGUCUGCAUGCCGCCGGGCGCCAUGCCUGCAGGUCGACUCUAGAAAACAUG” was tested, and the binding signal (PUM1 PUF domain R3-SCP) was 3.88 log2 enrichment (interaction score), the binding signal (PUM1 PUF domain R3-FRR) was 5.43 log2 enrichment (interaction score) and the binding signal (PUM1 PUF domain R3-GIR) was 3.07 log2 enrichment (interaction score). The binding signal (PUM1 PUF domain R3-AAE) was 3.07 log2 enrichment (interaction score) and the binding signal (PUM1 PUF domain R3-TRC) was 2.14 log2 enrichment (interaction score).
For “GGCUAGAACUAGUGGAUCCCCCGGCGCCCGGCGGCUCGAGCCCGGGUAAGUCUAAAUAGUCUGCAUGCCGCCGGGCGCCAUGCCUGCAGGUCGACUCUAGAAAACAUG”, the binding signal (PUM1 PUF domain R7-RRH) was 4.29 log2 enrichment (interaction score).
With “GGCUAGAACUAGUGGAUCCCCCGGCGCCCGGCGGCUCGAGCCCGGGUAAGUGUAAUUAGUCUGCAUGCCGCCGGGCGCCAUGCCUGCAGGUCGACUCUAGAAAACAUG” the binding signal (PUM1 PUF domain R3-SCP) was 3.31 log2 enrichment (interaction score), the binding signal (PUM1 PUF domain R3-RVN) was 4.09 log2 enrichment (interaction score) and the binding signal (PUM1 PUF domain R3-FRR) was 2.42 log2 enrichment (interaction score). The binding signal (PUM1 PUF domain R3-GIR) was 1.55 log2 enrichment (interaction score) and the binding signal (PUM1 PUF domain R3-RPD) was 3.79 log2 enrichment (interaction score).
With “GGCUAGAACUAGUGGAUCCCCCGGCGCCCGGCGGCUCGAGCCCGGGUAAGUUUAAAUAGUCUGCAUGCCGCCGGGCGCCAUGCCUGCAGGUCGACUCUAGAAAACAUG” the binding signal (PUM1 PUF domain R7-RRH) was 5.13 log2 enrichment (interaction score) and the binding signal (PUM1 PUF domain R7-ISS) was 3.84 log2 enrichment (interaction score).
With “GGCUAGAACUAGUGGAUCCCCCGGCGCCCGGCGGCUCGAGCCCGGGUAAGUGAAAAUAGUCUGCAUGCCGCCGGGCGCCAUGCCUGCAGGUCGACUCUAGAAAACAUG” the binding signal (PUM1 PUF domain R6-VFK) was 8.43 log2 enrichment (interaction score).
With “GGCUAGAACUAGUGGAUCCCCCGGCGCCCGGCGGCUCGAGCCCGGGUAAGUGUAAAAAGUCUGCAUGCCGCCGGGCGCCAUGCCUGCAGGUCGACUCUAGAAAACAUG” the binding signal (PUM1 PUF domain R2-PFQ) was 4.24 log2 enrichment (interaction score).
For “GGCUAGAACUAGUGGAUCCCCCGGCGCCCGGCGGCUCGAGCCCGGGUAAGUGUAAAUAGUCUGCAUGCCGCCGGGCGCCAUGCCUGCAGGUCGACUCUAGAAAACAUG”, the binding signal (PUM1 PUF domain R4-EHG) was 2.3 log2 enrichment (interaction score), the binding signal (PUM1 PUF domain R4-SRG) was 4.42 log2 enrichment (interaction score) and the binding signal (PUM1 PUF domain R6-VFK) was 3.04 log2 enrichment (interaction score). The binding signal (PUM1 PUF domain R3-TRC) was 3.26 log2 enrichment (interaction score), the binding signal (PUM1 PUF domain R5-LHD) was 3.18 log2 enrichment (interaction score) and the binding signal (PUM1 PUF domain R6-SFK) was 6.49 log2 enrichment (interaction score). The binding signal (PUM1 PUF domain R3-LYI) was 4.35 log2 enrichment (interaction score) and the binding signal (PUM1 PUF domain R4-RMQ) was 3.34 log2 enrichment (interaction score).
“GGCUAGAACUAGUGGAUCCCCCGGCGCCCGGCGGCUCGAGCCCGGGUAAGUGUCAAUAGUCUGCAUGCCGCCGGGCGCCAUGCCUGCAGGUCGACUCUAGAAAACAUG” was tested, and the binding signal (PUM1 PUF domain R5-LKL) was 4 log2 enrichment (interaction score).
“GGCUAGAACUAGUGGAUCCCCCGGCGCCCGGCGGCUCGAGCCCGGGUAAGUGCAAAUAGUCUGCAUGCCGCCGGGCGCCAUGCCUGCAGGUCGACUCUAGAAAACAUG” was tested, and the binding signal (PUM1 PUF domain R6-VFK) was 1.94 log2 enrichment (interaction score).
With “GGCUAGAACUAGUGGAUCCCCCGGCGCCCGGCGGCUCGAGCCCGGGUAAGUGUACAUAGUCUGCAUGCCGCCGGGCGCCAUGCCUGCAGGUCGACUCUAGAAAACAUG” the binding signal (PUM1 PUF domain R4-EHG) was 2.82 log2 enrichment (interaction score), the binding signal (PUM1 PUF domain R4-SRG) was 0.54 log2 enrichment (interaction score) and the binding signal (PUM1 PUF domain R4-FNM) was 2.87 log2 enrichment (interaction score).
“GGCUAGAACUAGUGGAUCCCCCGGCGCCCGGCGGCUCGAGCCCGGGUAAGCGUAAAUAGUCUGCAUGCCGCCGGGCGCCAUGCCUGCAGGUCGACUCUAGAAAACAUG” was tested, and the binding signal (PUM1 PUF domain R8-PWI) was 4.09 log2 enrichment (interaction score).
In the case of “GGCUAGAACUAGUGGAUCCCCCGGCGCCCGGCGGCUCGAGCCCGGGUAAGUGUAUAUAGUCUGCAUGCCGCCGGGCGCCAUGCCUGCAGGUCGACUCUAGAAAACAUG”, the binding signal (PUM1 PUF domain R4-SRG) is reported as 1.37 log2 enrichment (interaction score) and the binding signal (PUM1 PUF domain R4-FNM) is reported as 3.46 log2 enrichment (interaction score).
